Our source for the inhibition values is ChEMBL document CHEMBL1961873, “Compounds: GSK PKIS; Assays: Nanosyn kinase panel” (2012).

Assay [1] deals with Sphingosine kinase 1 (Homo sapiens) (UniProt Q9NYA1). As to conditions: at 1 µM.
Assay [2] concerns the target T1, Sphingosine kinase 2 (Homo sapiens) (UniProt Q9NRA0).
T1 sequence (whole entry): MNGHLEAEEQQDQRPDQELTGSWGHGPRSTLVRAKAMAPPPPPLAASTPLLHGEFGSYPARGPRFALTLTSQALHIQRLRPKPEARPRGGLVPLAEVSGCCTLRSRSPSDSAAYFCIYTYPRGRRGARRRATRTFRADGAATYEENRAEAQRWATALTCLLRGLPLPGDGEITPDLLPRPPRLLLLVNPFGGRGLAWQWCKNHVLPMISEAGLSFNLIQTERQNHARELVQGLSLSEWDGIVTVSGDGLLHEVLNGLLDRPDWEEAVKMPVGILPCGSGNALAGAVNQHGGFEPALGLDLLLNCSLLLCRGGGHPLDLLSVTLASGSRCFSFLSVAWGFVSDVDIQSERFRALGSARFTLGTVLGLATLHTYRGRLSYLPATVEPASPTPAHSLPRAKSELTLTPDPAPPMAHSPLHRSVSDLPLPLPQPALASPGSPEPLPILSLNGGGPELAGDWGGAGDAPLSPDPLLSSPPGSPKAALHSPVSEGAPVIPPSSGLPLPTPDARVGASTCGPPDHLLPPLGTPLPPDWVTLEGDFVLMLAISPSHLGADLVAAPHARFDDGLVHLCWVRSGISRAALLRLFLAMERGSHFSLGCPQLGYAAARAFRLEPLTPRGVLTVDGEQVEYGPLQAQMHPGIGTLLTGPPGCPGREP
As to conditions: at 0.1 µM.

Assay [3] has as its target T1, Sphingosine kinase 2 (Homo sapiens). The following applies: at 1 µM.
In assay [4] the target is Casein kinase II subunit alpha (Homo sapiens) (UniProt P68400). The following applies: at 0.1 µM.
Chain of Casein kinase II subunit alpha (Homo sapiens) (P68400 whole entry, looked up): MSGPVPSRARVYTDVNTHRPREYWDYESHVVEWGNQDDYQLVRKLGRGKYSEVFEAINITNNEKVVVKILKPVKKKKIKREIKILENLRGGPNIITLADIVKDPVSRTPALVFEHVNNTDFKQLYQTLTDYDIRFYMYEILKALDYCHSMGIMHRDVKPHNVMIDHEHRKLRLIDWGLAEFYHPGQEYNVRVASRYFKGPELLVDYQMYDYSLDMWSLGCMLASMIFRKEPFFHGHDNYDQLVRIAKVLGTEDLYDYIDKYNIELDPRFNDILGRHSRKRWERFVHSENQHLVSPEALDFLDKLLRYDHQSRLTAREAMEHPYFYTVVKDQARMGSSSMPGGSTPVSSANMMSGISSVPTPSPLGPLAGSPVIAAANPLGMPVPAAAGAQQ
Assay [5] shares this target. As to conditions: at 1 µM.
Assay [6] deals with T2, Inhibitor of nuclear factor kappa-B kinase subunit alpha (Homo sapiens) (UniProt O15111).
T2 sequence (whole entry): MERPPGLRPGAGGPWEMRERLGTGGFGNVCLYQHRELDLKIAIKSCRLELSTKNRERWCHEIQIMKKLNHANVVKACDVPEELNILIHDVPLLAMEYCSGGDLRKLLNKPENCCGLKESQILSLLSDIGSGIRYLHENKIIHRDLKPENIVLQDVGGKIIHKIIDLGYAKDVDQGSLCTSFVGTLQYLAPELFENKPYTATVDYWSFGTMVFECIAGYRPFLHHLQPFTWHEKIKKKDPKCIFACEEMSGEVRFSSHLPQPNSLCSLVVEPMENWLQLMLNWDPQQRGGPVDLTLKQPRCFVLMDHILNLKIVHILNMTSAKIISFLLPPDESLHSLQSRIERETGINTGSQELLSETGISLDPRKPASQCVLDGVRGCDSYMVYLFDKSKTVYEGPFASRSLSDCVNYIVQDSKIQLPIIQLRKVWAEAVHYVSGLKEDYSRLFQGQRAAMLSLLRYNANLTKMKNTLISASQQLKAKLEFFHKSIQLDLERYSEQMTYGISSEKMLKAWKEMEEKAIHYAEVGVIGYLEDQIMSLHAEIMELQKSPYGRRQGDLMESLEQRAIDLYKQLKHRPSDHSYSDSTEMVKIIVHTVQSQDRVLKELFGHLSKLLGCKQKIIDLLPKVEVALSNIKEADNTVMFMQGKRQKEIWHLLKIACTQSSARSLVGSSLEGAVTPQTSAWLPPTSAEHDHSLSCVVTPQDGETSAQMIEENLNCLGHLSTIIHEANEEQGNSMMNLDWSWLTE
As to conditions: at 0.1 µM.

Assay [7] concerns the target T2, Inhibitor of nuclear factor kappa-B kinase subunit alpha (Homo sapiens). The following applies: at 1 µM.
Assay [8] deals with T3, Inhibitor of nuclear factor kappa-B kinase subunit beta (Homo sapiens) (UniProt O14920).
T3 sequence (whole entry): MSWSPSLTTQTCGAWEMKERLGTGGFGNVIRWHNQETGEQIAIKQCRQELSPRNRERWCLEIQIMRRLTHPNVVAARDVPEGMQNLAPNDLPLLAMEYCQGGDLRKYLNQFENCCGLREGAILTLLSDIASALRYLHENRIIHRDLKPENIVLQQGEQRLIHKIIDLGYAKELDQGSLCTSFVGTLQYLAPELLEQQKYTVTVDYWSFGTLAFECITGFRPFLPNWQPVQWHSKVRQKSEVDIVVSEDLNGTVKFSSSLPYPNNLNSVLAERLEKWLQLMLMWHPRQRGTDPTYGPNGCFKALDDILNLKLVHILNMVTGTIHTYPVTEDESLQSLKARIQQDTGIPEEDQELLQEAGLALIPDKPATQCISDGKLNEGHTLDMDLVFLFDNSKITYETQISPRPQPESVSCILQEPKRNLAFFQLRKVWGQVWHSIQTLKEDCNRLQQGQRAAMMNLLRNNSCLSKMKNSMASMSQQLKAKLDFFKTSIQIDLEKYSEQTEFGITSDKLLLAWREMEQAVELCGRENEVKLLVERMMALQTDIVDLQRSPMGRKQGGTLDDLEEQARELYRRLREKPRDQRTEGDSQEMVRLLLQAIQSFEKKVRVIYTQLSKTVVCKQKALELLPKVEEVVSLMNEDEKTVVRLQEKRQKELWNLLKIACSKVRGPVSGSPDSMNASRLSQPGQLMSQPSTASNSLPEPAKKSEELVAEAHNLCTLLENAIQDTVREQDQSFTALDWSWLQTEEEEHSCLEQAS
The following applies: at 0.1 µM.

Assay [9] addresses T3, Inhibitor of nuclear factor kappa-B kinase subunit beta (Homo sapiens). As to conditions: at 1 µM.
Assay [10] has as its target T4, Inhibitor of nuclear factor kappa-B kinase subunit epsilon (Homo sapiens) (UniProt Q14164).
T4 sequence (whole entry): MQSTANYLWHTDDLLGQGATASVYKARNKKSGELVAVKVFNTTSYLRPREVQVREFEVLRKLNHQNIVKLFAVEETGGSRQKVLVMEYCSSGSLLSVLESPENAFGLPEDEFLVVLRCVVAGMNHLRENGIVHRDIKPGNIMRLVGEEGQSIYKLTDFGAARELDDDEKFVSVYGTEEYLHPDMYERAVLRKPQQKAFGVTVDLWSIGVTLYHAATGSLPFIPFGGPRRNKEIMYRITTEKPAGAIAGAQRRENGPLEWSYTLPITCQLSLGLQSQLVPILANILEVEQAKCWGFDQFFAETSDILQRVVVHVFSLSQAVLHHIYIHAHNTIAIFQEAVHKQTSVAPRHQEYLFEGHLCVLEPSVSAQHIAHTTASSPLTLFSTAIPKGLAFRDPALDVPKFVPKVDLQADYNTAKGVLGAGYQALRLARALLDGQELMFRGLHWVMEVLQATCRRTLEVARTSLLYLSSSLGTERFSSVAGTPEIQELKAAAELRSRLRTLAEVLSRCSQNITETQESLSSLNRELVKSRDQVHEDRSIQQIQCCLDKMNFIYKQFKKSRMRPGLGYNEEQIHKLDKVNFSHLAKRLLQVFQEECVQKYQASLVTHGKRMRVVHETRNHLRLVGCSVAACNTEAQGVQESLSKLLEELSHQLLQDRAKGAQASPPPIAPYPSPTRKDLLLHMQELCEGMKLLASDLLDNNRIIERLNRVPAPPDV
The following applies: at 0.1 µM.

Assay [11] concerns the target T4, Inhibitor of nuclear factor kappa-B kinase subunit epsilon (Homo sapiens). As to conditions: at 1 µM.
For assay [12], the target named is T5, Serine/threonine-protein kinase Nek1 (Homo sapiens) (UniProt Q96PY6).
T5 sequence (whole entry): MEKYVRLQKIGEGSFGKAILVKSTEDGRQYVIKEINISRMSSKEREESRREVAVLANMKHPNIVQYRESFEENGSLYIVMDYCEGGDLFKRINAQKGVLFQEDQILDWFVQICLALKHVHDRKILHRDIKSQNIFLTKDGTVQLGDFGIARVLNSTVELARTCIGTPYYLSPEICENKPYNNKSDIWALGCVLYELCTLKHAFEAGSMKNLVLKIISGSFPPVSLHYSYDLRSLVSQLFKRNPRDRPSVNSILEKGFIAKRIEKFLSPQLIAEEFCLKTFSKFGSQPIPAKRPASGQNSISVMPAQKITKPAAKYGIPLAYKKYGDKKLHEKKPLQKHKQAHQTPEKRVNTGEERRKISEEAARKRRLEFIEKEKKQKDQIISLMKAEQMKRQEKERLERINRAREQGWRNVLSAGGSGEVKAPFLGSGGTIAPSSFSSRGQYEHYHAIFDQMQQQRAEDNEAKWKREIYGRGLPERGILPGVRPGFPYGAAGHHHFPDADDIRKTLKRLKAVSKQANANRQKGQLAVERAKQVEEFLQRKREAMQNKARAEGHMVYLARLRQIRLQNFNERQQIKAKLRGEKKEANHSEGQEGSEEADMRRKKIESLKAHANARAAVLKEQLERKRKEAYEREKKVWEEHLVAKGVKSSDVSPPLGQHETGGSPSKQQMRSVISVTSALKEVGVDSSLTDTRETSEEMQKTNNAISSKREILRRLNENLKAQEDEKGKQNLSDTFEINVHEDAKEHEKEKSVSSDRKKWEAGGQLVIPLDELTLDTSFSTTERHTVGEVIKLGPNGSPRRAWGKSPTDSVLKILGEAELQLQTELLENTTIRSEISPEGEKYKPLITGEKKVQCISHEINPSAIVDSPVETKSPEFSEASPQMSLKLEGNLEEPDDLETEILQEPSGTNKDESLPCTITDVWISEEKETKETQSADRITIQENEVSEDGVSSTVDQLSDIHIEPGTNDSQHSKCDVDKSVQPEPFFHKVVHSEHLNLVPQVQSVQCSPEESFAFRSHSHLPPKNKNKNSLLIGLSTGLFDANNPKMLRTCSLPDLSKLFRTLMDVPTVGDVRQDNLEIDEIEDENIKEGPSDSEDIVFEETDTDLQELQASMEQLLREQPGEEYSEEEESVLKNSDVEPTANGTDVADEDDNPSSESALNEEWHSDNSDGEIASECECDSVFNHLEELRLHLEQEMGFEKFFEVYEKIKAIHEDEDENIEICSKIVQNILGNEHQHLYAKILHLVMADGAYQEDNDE
The following applies: at 0.1 µM.

Assay [13] has as its target T5, Serine/threonine-protein kinase Nek1 (Homo sapiens). As to conditions: at 1 µM.
Assay [14] deals with T6, Serine/threonine-protein kinase Nek2 (Homo sapiens) (UniProt P51955).
T6 sequence (whole entry): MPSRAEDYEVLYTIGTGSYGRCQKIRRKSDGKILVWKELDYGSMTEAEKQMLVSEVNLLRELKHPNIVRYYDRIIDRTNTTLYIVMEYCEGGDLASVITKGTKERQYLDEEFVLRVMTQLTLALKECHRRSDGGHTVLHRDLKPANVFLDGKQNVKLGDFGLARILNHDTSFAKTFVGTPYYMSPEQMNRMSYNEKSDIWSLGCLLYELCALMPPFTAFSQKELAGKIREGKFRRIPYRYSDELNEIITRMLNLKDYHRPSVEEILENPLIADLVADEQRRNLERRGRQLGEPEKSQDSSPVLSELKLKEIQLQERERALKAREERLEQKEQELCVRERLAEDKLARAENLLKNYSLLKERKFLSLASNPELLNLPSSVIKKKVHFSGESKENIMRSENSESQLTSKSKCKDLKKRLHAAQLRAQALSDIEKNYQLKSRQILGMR
As to conditions: at 0.1 µM.

The target in assay [15] is T6, Serine/threonine-protein kinase Nek2 (Homo sapiens). The following applies: at 1 µM.
The target in assay [16] is Serine/threonine-protein kinase Nek6 (Homo sapiens) (UniProt Q9HC98). As to conditions: at 0.1 µM.
Chain of Serine/threonine-protein kinase Nek6 (Homo sapiens) (Q9HC98 whole entry): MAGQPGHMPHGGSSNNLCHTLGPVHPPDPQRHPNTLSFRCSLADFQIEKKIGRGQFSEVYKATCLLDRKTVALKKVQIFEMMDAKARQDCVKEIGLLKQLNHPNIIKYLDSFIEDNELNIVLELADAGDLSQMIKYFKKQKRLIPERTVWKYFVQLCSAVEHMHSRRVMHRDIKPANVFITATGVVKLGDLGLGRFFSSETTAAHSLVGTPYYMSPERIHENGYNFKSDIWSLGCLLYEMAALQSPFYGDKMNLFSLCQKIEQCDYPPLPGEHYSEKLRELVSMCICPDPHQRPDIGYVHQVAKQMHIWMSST
For assay [17] the target is unchanged. As to conditions: at 1 µM.
Assay [18] addresses Serine/threonine-protein kinase Nek7 (Homo sapiens) (UniProt Q8TDX7). As to conditions: at 0.1 µM.
Assay [19] has the same target. As to conditions: at 1 µM.
In assay [20] the target is T7, Serine/threonine-protein kinase Nek9 (Homo sapiens) (UniProt Q8TD19).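 Further: reported value is the mean percent inhibition of NEK9.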
T7 sequence (whole entry): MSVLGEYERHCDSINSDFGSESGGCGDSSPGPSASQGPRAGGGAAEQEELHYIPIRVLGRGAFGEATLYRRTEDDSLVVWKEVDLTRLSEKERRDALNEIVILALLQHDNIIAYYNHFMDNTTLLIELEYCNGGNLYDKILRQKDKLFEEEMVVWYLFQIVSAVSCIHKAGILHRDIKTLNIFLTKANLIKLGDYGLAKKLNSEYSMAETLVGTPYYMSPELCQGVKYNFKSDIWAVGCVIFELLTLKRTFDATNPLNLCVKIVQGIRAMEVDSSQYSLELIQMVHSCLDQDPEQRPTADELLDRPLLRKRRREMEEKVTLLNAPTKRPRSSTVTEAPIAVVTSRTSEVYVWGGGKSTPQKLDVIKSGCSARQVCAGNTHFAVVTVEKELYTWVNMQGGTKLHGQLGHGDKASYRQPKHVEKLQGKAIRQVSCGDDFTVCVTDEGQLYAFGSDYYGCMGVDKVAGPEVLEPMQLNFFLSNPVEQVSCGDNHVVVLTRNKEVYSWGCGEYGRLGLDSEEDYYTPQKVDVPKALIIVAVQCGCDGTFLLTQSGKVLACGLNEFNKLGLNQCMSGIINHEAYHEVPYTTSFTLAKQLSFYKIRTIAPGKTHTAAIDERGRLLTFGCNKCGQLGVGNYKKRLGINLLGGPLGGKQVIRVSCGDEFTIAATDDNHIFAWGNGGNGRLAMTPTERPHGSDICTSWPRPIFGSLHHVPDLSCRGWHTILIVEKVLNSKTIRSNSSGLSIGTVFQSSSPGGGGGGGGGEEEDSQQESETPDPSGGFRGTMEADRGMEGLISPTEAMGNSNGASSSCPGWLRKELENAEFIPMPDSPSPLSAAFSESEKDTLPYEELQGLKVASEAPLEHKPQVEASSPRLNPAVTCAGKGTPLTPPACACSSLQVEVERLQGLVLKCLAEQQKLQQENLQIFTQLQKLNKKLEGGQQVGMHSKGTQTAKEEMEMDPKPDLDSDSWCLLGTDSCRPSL
As to conditions: at 0.1 µM.

Chain of Serine/threonine-protein kinase Nek7 (Homo sapiens) (Q8TDX7 whole entry, looked up): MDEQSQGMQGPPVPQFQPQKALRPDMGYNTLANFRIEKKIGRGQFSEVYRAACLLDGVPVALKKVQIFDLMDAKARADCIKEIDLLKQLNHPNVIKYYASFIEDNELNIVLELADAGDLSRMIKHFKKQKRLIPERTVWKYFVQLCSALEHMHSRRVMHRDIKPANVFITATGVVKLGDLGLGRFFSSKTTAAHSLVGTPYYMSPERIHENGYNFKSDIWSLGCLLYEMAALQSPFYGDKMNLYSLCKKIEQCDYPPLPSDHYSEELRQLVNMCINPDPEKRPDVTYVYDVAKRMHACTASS
Chain of Sphingosine kinase 1 (Homo sapiens) (Q9NYA1 whole entry): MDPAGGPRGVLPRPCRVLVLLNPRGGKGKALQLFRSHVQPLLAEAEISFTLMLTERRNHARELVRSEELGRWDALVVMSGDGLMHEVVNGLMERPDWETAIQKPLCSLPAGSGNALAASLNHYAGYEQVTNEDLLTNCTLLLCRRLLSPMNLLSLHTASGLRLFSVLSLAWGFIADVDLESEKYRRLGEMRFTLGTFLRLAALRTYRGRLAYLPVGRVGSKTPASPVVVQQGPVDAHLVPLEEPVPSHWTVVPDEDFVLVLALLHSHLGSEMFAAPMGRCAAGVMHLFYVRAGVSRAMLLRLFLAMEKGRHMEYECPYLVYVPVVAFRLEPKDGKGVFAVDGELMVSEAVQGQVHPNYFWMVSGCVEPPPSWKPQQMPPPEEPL

Usually inhibition stands for the drop in the measured response relative to a control, in per cent. As for `CCn1c(-c2nonc2N)nc2c(C#CC(C)(C)O)nc(O[C@@H](CN)c3ccccc3)cc21`, the inhibition in assay [1] is -0.99%; in assay [2], -0.06%; in assay [3], -0.62%; in assay [4], -0.87%; in assay [5] it was 3.9%; in [6], -6.57%. The inhibition in assay [7] is -2.27%; in [8], -1.36%; in assay [9], -3.23%; in assay [10] it was 88.3%; in assay [11], 98.9%; in [12], 1.61%. The inhibition in assay [13] was 17.2%; in [14] it was 5.29%; in [15], 33.5%; in [16] it was 0.93%; in assay [17], -0.92%; in [18], 1.12%. Also, the inhibition in assay [19] came to 0.58%; in assay [20] it was 3.66%.
